structure (smiles),measurement,setting,value
Cc1ccc(NC(=O)Nc2ccc(Cl)c(C(F)(F)F)c2)cc1-c1ccc(C(=O)Nc2ccncc2)cc1 [GSK1398470],Kd,RAF1,340 nM
Cc1ccc(NC(=O)Nc2ccc(Cl)cc2)cc1-c1ccc(C(=O)Nc2ccncc2)cc1 [GSK1398472],Kd,RAF1,350 nM
Fc1ccc(-c2nn3cccc(F)c3c2-c2ccncc2)cc1 [GW475620],Kd,RET,> 10000 nM
CNCc1ccc2nc(NC(=O)c3ccc(C(C)(C)C)cc3)cn2c1,Kd,RIOK2,> 10000 nM
CC(C)c1cc(-c2ccc3c(N)n[nH]c3c2)nc(N)n1 [GSK2250882],Kd,RIOK3,440 nM
Nc1cccc(-c2ccc3c(N)n[nH]c3c2)n1 [GSK2192730],Kd,RIOK3,490 nM
